Pf growth 48h = Primary qHTS for delayed death inhibitors of the malarial parasite plastid, 48 hour incubation. P. falciparum luciferase growth in erythrocytes, 48 h. Potency, µM (highest dose often 28.7 µM), actives largely listed as inhibitors. actives 5.9% (n = 310,000). AID 504832, 2011
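Compounds are pin-transferred into medium, infected erythrocytes (2% hematocrit, 0.1% parasitemia final) are added, and plates sit one parasite generation at 37 C in 5% CO2. Detection reagent is then added and luminescence measured.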
Pf growth 96h = Primary qHTS for delayed death inhibitors of the malarial parasite plastid, 96 hour incubation; Potency, µM (series often up to 28.7 µM), actives largely listed as inhibitors; actives 6.9% (n = 320,000); P. falciparum luciferase reporter growth, 96 h
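Cell-based qHTS: luciferase-tagged P. falciparum in erythrocytes (2% hematocrit, 0.05% parasitemia final) incubated with compounds for 96 hours, 37 C, 5% CO2; luciferase detection reagent then added and luminescence measured.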
CHX counter = Cycloheximide Counterscreen for Small Molecule Inhibitors of Shiga Toxin; cell reporter, cycloheximide protein synthesis inhibition counterscreen; max response, %; actives 12% (n = 300,000); AID 2314, 2010; in the data active = max response mostly above about 13%, no sharp cut-off; inactive = mostly below about 14%; note: read at 38.3 µM for the half of the compounds with a filed dose
NS1 inh = qHTS Assay for Inhibitors of Influenza NS1 Protein Function. Potency, µM (titrated, usually from 46.1 µM). actives 0.4% (n = 270,000); calls by dose curve; note: actives are rising curves; nearly all actives have a fitted effect of over 50% in size
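OD600 was taken as the measure of yeast growth restored by compound in an NS1-expressing S. cerevisiae strain. Cells had been washed out of glucose medium and diluted 1:100 into galactose -URA medium, pH 6.0.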
Shiga toxin inh = A qHTS for Small Molecule Inhibitors of Shiga Toxin; Vero cells, Shiga toxin protein synthesis inhibition reporter; inhibition, % at 38.7 µM; AID 2315, 2010; actives 9.2% (n = 290,000); in the data active = inhibition mostly above about 28%, no sharp cut-off; inactive = mostly below about 43%
Sm TGR block = qHTS Assay for the Inhibitors of Schistosoma Mansoni Peroxiredoxins; purified TGR, DTNB reduction, TNB absorbance 405 nm; Potency, µM (series often up to 114 µM), usual class: inhibitors; actives 3% (n = 360,000); AID 485364, 2010; note: nearly all actives have a fitted effect of over 60% in size
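TGR 20 nM + NADPH 100 uM (dispensed conc.), cpd preinc 15 min RT; start with NADPH (500 uM addition) then DTNB (15 mM addition). Kinetic TNB absorbance, 405 nm filter. Four-parameter Hill fit across titration.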
Of the large screens only hits and unclear results are named; the others gave an inactive call. Compounds with a hit are over-represented: about 21% of the library has one in this group of screens. Unless noted, calls come from the whole dose curve; as a rule, active = well fitted curve in the direction sought with a large enough effect; inconclusive = small, poorly fitted or top-dose-only effect, or another doubt; inactive = no such curve, though single readings can be large; an effect the other way counts as inactive or inconclusive.

CCOc1ccc(-c2cc(NC(=O)c3cccc(Cl)c3)c(C(=O)OC)s2)cc1	none (no result: Pf growth 48h, Pf growth 96h, CHX counter, NS1 inh, Shiga toxin inh)
Cc1ccc(OCc2cc(C(=O)N3CCCCCCC3)no2)cc1C	Pf growth 96h 1.7µM, CHX counter 20, Shiga toxin inh 38
Cc1cc(=O)oc2cc(OC(C)C(=O)N3CCCc4ccccc43)ccc12 (centres undefined)	CHX counter 24 (no result: Pf growth 96h)
CCOP(=O)(OCC)C(Nc1ccc(C)cc1)c1ccco1 (centres undefined)	none (no result: NS1 inh)
Cc1ccc(OCc2cc(C(=O)N3CCC(c4ccccc4Cl)C3)no2)cc1C (centres undefined)	Pf growth 96h inconclusive, CHX counter 63, Shiga toxin inh 73
O=S(=O)(/C=C/c1ccccc1)c1ccccc1	none (no result: Pf growth 96h)
CC(C)=CCN1CCNC(=O)C1CC(=O)NCc1nc(C)c(C)s1 (centres undefined)	Pf growth 96h 2.3µM
Oc1ccccc1/C=N/Nc1cccc2cccnc12	CHX counter 30, Shiga toxin inh 101
Cc1ccc(O)c(Nc2nc3ccccc3c3nncn23)c1	none (no result: Pf growth 48h, Pf growth 96h, CHX counter, NS1 inh, Shiga toxin inh)
COc1ccccc1N1C(=O)NC(=O)/C(=C\c2cnn(-c3ccccc3)c2)C1=O	Shiga toxin inh 48 (no result: NS1 inh)
Cc1cccc(C(=O)OCC(=O)NCc2cccs2)c1	none
COc1ccccc1CNC(=O)CSC1=NCCS1	CHX counter 19
COc1cccc(-c2nnn(C/C(N)=N/O)n2)c1	Pf growth 96h 2.3µM, CHX counter 37
O=C(COC(=O)c1ccccc1Oc1ccccc1)NCc1ccco1	Sm TGR block 16µM
CCOc1ccc(NC(=O)CN(C)C(=O)c2c(-c3ccccc3)noc2C)cc1OCC	Pf growth 48h inconclusive, Pf growth 96h inconclusive (no result: CHX counter, NS1 inh, Shiga toxin inh)
Cc1cc(C)c(S(=O)(=O)N2CCN(C(=O)c3cc4ccccc4oc3=O)CC2)c(C)c1	Pf growth 48h inconclusive, Pf growth 96h inconclusive (no result: CHX counter, NS1 inh, Shiga toxin inh)
O=C1CSC(=S)N1/N=C/c1ccc2c(c1)OCCO2	CHX counter 35, Shiga toxin inh 57, Sm TGR block 7.1µM (no result: Pf growth 48h)
O=C(N/N=C/c1cc(Cl)c(O)c(Cl)c1)c1cc2c(ccc3ccccc32)o1	Pf growth 48h 12µM, Pf growth 96h inconclusive, CHX counter 37
CN1CCCC(C#CC(O)(c2ccccc2)c2ccccc2)C1 (centres undefined)	Pf growth 48h inconclusive
NS(=O)(=O)c1cccnc1Nc1cccc(Cl)c1Cl	none
COCC(=O)N1CCC(Oc2ccc(C(=O)N[C@H](C(=O)OC)C(C)C)cc2)CC1	Pf growth 96h inconclusive
O=C(c1ccc2c(c1)N(Cc1ccc(Cl)cc1)C(=O)c1ccccc1S2=O)N1CCN(c2ccccc2F)CC1 (centres undefined)	none (no result: Pf growth 48h, Pf growth 96h, CHX counter, NS1 inh, Shiga toxin inh)
CCc1ccccc1NC(=O)CSc1ccsc1[N+](=O)[O-]	Pf growth 96h 2.3µM
CCOC(=O)c1c(N)c(C#N)cn1-c1ccccc1	none (no result: Pf growth 96h)
Cc1sc(NC(=O)C2CCCCC2C(=O)O)c(C(N)=O)c1-c1ccccc1 (centres undefined)	CHX counter 38, Shiga toxin inh 40
Cc1cccc(N=C2NN=C(c3ccc4c(c3)OCCO4)CS2)c1	CHX counter 27, Shiga toxin inh 93
Nc1c(C(=O)Nc2nccs2)sc2nc(-c3cccs3)cc(C(F)(F)F)c12	none (no result: Pf growth 48h)
CCOC(=O)c1cnc(SCC(=O)N2CCN(C(=O)c3ccco3)CC2)nc1N	none
Oc1ccc(Br)cc1-c1cc(-c2ccc(Cl)cc2)n[nH]1	Pf growth 48h 1.2µM, CHX counter 22, Shiga toxin inh 93 (no result: Pf growth 96h)
CCOC(=O)c1nn(-c2ccc([N+](=O)[O-])cc2)cc1O	CHX counter 31, Shiga toxin inh 46
Cc1cnc(NC(=O)c2ccc3ncsc3c2)s1	none (no result: CHX counter, NS1 inh, Shiga toxin inh)
CSc1ccc(/C=N/N2CCN(C)CC2)cc1	CHX counter 29 (no result: NS1 inh)
O=C(NCCc1c[nH]c2ccccc12)c1ccc(F)cc1F	CHX counter 24.6, Shiga toxin inh 115.8
Cc1ccc(C(C)C)c(OCCCN(C)Cc2ccccc2)c1	Pf growth 48h 13µM, Pf growth 96h inconclusive
CC(=O)NC(=S)Nc1ccc(NC(=S)NC(=O)/C=C/c2ccco2)cc1	Sm TGR block 18µM
CC(C)(C)c1cc(C(=S)N2CCCC2)cc(C(C)(C)C)c1O	Pf growth 48h inconclusive, Pf growth 96h 4.1µM
O=C(CN1CCN(c2ccccn2)CC1)Nc1ccc(F)cc1F	CHX counter 19.7, Shiga toxin inh 50.5
Cc1ccc(C2(c3ccc(C)cc3)CC2C(=O)NCc2cccnc2)cc1 (centres undefined)	Pf growth 96h 1.9µM (no result: Sm TGR block)
COc1ccc(-c2csc(NC(=O)CN3C(=O)NC4(CCCC4)C3=O)n2)c(OC)c1	none (no result: CHX counter, NS1 inh, Shiga toxin inh)
O=S(=O)(c1ccc2ccccc2c1)N1CCOCC1	none
CC(C)(C)c1ccc(C[C@H](C(=O)O)N2C(=O)c3ccc(C(=O)O)cc3C2=O)cc1	none (no result: NS1 inh)
O=C(NC12CC3CC(CC(C3)C1)C2)c1ccco1	Pf growth 48h inconclusive
CCOC(=S)SCc1cn2cccc(C)c2n1	CHX counter 24 (no result: NS1 inh)
Cc1ccc(Cl)c2c(N=Nc3ccccc3)c(O)[nH]c12	CHX counter 17.6, Shiga toxin inh 65.9
Cc1cc(C=C2C(=O)c3ccccc3C2=O)c(C)n1-c1ccc(Cl)cc1	CHX counter 13.8
CC(C)c1nn2c(=O)cc(COC(=O)c3ccc(NC(=O)COc4ccccc4)cc3)nc2s1	none (no result: Pf growth 48h, Pf growth 96h, CHX counter, NS1 inh, Shiga toxin inh)
Cc1ccc2c(CN3CC(C)CC(C)C3)cc(=O)oc2c1C (centres undefined)	Pf growth 48h inconclusive, Pf growth 96h 14.7µM
Cc1cc(NNC(=O)c2cccc(C(F)(F)F)c2)nc2c1c(C)nn2C	none
CCN(CC)CCN1c2ccccc2Sc2ccc3ccccc3c21	Pf growth 48h 8.3µM, Pf growth 96h inconclusive
COc1cc(Nc2ccc(S(=O)(=O)N3CCN(C)CC3)cc2[N+](=O)[O-])cc(OC)c1	Pf growth 48h inconclusive, Pf growth 96h inconclusive (no result: CHX counter, NS1 inh, Shiga toxin inh)
COc1ccc(NC(=O)c2ccccc2)c([N+](=O)[O-])c1	CHX counter 32, Shiga toxin inh 74 (no result: NS1 inh)
Cc1ccc(NC(=O)Cn2nc(C)c(S(=O)(=O)N(C)C)c2C)cc1	none (no result: NS1 inh)
CCCCCC(=O)N/N=C/c1ccc(N(C)C)cc1	CHX counter 18
Cc1ccc(C)c(NC(=O)C(Sc2nncn2C)c2ccccc2)c1 (centres undefined)	Pf growth 96h inconclusive, Sm TGR block 89µM
CCCCOc1ccc(C(=O)Nc2ccc(SC(F)F)cc2)cc1OC	none
